# About 480 (40%) of roughly 1,200 compounds were called active. The rule behind the calls is not given here. So high a share suggests a set chosen from earlier hits. These entries were drawn from the full list. Entries with a potency or affinity are not part of this list.
# Assay: viability loss in human hepatoma cells – cell-based, CellTiter-Glo luminescence, cherry-pick, set 2, cytotoxicity control, dose response (AID 743395)
# Details: HepG2 viability, CellTiter-Glo ATP luminescence, 72 h; series mostly up to 26 µM
row,Compound,outcome
1,Cc1cccc2c(N=Nc3ccc(S(=O)(=O)Nc4ccc(Cl)cc4)cc3[N+](=O)[O-])c(O)[nH]c12,inactive
2,Cc1ccc(-c2nc(CSCC(=O)Nc3cc(C)on3)c(C)o2)cc1,inactive
3,COc1ccc(C#Cc2ccc3c(c2)O[C@@H](CN(C)C(=O)Nc2cccc(OC)c2)[C@H](C)CN([C@H](C)CO)S3(=O)=O)cc1,inactive
4,CO[C@@H]1CN(C)C(=O)c2cc(NC(=O)Nc3c(C)noc3C)ccc2OC[C@@H](C)N(C)C[C@@H]1C,inactive
5,Cc1cccc(OCCNC(=O)c2ccc(Cl)c(S(=O)(=O)NCc3cccnc3)c2)c1,inactive
6,Cc1ccc(S(=O)(=O)NCc2ccccc2)cc1C(=O)N1CC(C)CC(C)C1 (stereo unspecified),inactive
7,N=c1sccn1CC(=O)Nc1ccc(S(N)(=O)=O)cc1,inactive
8,COC(=O)C[C@@H]1CC[C@@H]2[C@H](COc3ccc(NC(=O)c4ccc(C(F)(F)F)cc4)cc3C(=O)N2C)O1,inactive
9,NS(=O)(=O)c1ccc(CNc2ccc3ccccc3n2)cc1,inactive
10,O=C(CN(Cc1ccccc1)S(=O)(=O)c1ccc(F)cc1)NCc1cccnc1,inactive
11,COC(=O)c1ccsc1NC(=O)c1ccccc1,inactive
12,CCN(C(=O)COC(=O)c1cc(-c2ccccc2)nc2c1c(C)nn2-c1ccc(C)cc1)C1CCS(=O)(=O)C1 (stereo unspecified),inactive
13,CC(C)c1ccc(CN2CCN(S(=O)(=O)c3ccc(Cl)s3)CC2)cc1,inactive
14,Cc1cc(C)cc(C(=O)NCC(=O)OCc2cc([N+](=O)[O-])cc3c2OCOC3)c1,inactive
15,CCN(CC)C(=S)SSC(=S)N(CC)CC,inactive
16,Cc1cc2c(cc(C(=O)OC(C)C(=O)NCc3ccc(F)cc3)n2C)o1 (stereo unspecified),inactive
17,CCN(CC)CCn1c2c(c(SCC(=O)Nc3ccc(F)c(F)c3)nc1=O)CCC2,inactive
18,COc1cc(C(=O)OCCc2cc3ccccc3c(=O)o2)cc(OC)c1OC,inactive
19,O=C1c2ccccc2C(=O)N1Cc1cnc(N2CCN(c3ccccc3)CC2)s1,inactive
20,CCOC(=O)c1cnc(COc2ccc(OC)cc2)[nH]c1=O,inactive
21,S=C(NCCc1ccccc1)Nc1nccs1,inactive
22,COc1ccc(NS(=O)(=O)c2cc(NC(=O)Cc3c(F)cccc3Cl)ccc2OC)cc1,inactive
23,O=S(=O)(c1ccc(Br)cc1)N1CCCc2ccccc21,inactive

row,Compound,outcome
1,CC1CN(S(=O)(=O)c2ccc(C(=O)N3CCc4ccccc43)cc2)CC(C)O1 (stereo unspecified),inactive
2,C[C@H](CO)N1C[C@H](C)[C@H](CN(C)C(=O)c2ccc3c(c2)OCO3)Oc2cc(C#Cc3ccccc3F)ccc2S1(=O)=O,inactive
3,COc1ccc(C)cc1NC(=O)C(OC(=O)c1ccc(Cl)c(S(=O)(=O)N(C)c2ccccc2)c1)c1ccccc1 (stereo unspecified),inactive
4,O=c1c(O)c(-c2cccs2)oc2ccc(Cl)cc12,inactive
5,O=C(NCCCN1CCCC1=O)c1cc(S(=O)(=O)N2CCOCC2)c(Cl)cc1Cl,inactive
6,CC(C)Oc1ccc(S(=O)(=O)N2CCOCC2)cc1NC(=O)CCCSc1ccccc1,inactive
7,c1ccc2c(c1)N1CCCN=C1N2CCN1CCCCC1,inactive
8,COc1ccc(NC(=O)N(C)C[C@@H]2Oc3cc(C#CCC(C)C)ccc3S(=O)(=O)N([C@H](C)CO)C[C@@H]2C)cc1,inactive
9,O=C(NCC(c1cccs1)N1CCOCC1)c1ccc(OCc2ccccc2)cc1 (stereo unspecified),inactive
10,Cc1ccc(S(=O)(=O)N2CCOCC2)cc1NC(=O)CSc1nnc(COc2ccccc2F)n1N,inactive
11,CCOC(=O)[C@H](CCc1ccccc1)N[C@@H](C)C(=O)N1[C@H](C(=O)O)C[C@@H]2CCC[C@@H]21,inactive
12,CCOc1ccc(NS(=O)(=O)c2cc(NC(=O)CCNC(=O)c3ccco3)ccc2OC)cc1,inactive
13,CC(=O)OCC(=O)NCCCOc1cccc(CN2CCCCC2)c1,inactive
14,Cc1c(C)c2c(OCC(=O)N3CCC(O)CC3)cc3c(c2oc1=O)CCC(C)(C)O3,inactive
15,CCOc1ccc(C(=O)N[C@H](C(=O)Nc2cccc(S(=O)(=O)N3CCCCC3)c2)C(C)C)cc1,inactive
16,CN(Cc1cccs1)C(=O)c1cccc(S(=O)(=O)N2CCCCCC2)c1,inactive
17,COC(CNC(=O)[C@H](Cc1ccccc1)N1Cc2ccccc2C1=O)OC,inactive
18,CC(C(=O)O)N(C(=O)c1ccccc1)c1ccc(F)cc1 (stereo unspecified),inactive
19,COc1ccc(NC(=O)C2CCCN2C(=O)Nc2cccc(F)c2)cc1 (stereo unspecified),inactive
20,O=C(NCCC1CCCCN1S(=O)(=O)c1cccs1)C(=O)Nc1ccc(F)cc1F (stereo unspecified),inactive
21,Cc1ccc(OCC(=O)Nc2ccc(CN3CCCCC3)cc2)c(C)c1,inactive
22,CCN(CC)C1=CC2=CC(=C(C#N)C#N)CCC2CC1 (stereo unspecified),inactive
23,N#CC(C#N)=C1C=C2C=C(N3CCOCC3)CCC2CC1 (stereo unspecified),inactive

row,Compound,outcome
1,CC12CCC3c4ccc(O)cc4CCC3C1CCC2=O (stereo unspecified),inactive
2,C#C[C@]1(O)CC[C@H]2[C@@H]3CCc4cc(OC)ccc4[C@H]3CC[C@@]21C,inactive
3,COc1cccc(C#Cc2ccc3c(c2)O[C@@H](CN(C)C(=O)c2ccccn2)[C@H](C)CN([C@@H](C)CO)S3(=O)=O)c1,inactive
4,O=C(O)COC(=O)Cc1ccccc1Nc1c(Cl)cccc1Cl,inactive
5,CC(=O)c1cc(NC(=O)c2cccc(C(F)(F)F)c2)c(=O)oc1C,inactive
6,Cc1ccc(C(=O)Nc2cccc(C(F)(F)F)c2)cc1Nc1cnccn1,inactive
7,COCCNc1nc(Nc2ccc(C)cc2C)c2sccc2n1,inactive
8,Cn1cccc1C(=O)OCC(=O)NCc1ccc2c(c1)OCO2,inactive
9,CC(C)(C)C(=O)Nc1ccc(S(=O)(=O)NC2=NCCCCC2)cc1,inactive
10,CC(=O)NS(=O)(=O)c1ccc(NC(=O)CSc2ccc(Cl)cc2)cc1,inactive
11,Cc1ccc(S(=O)(=O)Nc2cc(C)cc(CCNC=O)c2C)cc1,inactive
12,Cc1cc(O)cc2c1C1CCC3(C)C(=O)CCC3C1C=C2 (stereo unspecified),inactive
13,COc1ccc(-c2oc3ccc(-c4cc(OC)c(OC)c(OC)c4)cc3c2C#Cc2ccccn2)cc1,inactive
14,COc1ccc(CCn2c(NN=C(C)C)nc3c2c(=O)[nH]c(=O)n3C)cc1,inactive
15,CCCCNC(=O)CSc1nc2ccc(C)cc2[nH]1,inactive
16,COC(=O)c1ccc(C(=O)NC2CCCc3c2cnn3-c2cc(F)cc(F)c2)nc1 (stereo unspecified),inactive
17,COC(=O)C1=CN(c2ccc3c(c2)OCO3)C(N)=C(C#N)C1c1cccc(F)c1 (stereo unspecified),inactive
18,COc1cccc(NC(=O)c2cnc(SCC(=O)NCc3ccc4c(c3)OCO4)n(C)c2=O)c1,inactive
19,O=C(Nc1ccc(F)cc1)N1CCCCN2[C@H](C1)[C@H](c1ccc(-c3cccc(F)c3)cc1)[C@@H]2CO,inactive
20,OC[C@@H]1[C@@H](c2ccc(C#CC3(O)CCCC3)cc2)[C@H]2CN(Cc3ccccc3F)CCCCN12,inactive
21,O=C(Nc1ccccc1)N1C[C@H]2[C@@H](c3ccccc31)[C@H](CO)N2C(=O)c1ccccn1,inactive
22,C/C=C/c1ccc([C@@H]2[C@H](CO)N3CCCCN(S(=O)(=O)c4ccccc4)C[C@@H]23)cc1,inactive
23,CCOc1ccc(NC(=O)CN(c2ccc([N+](=O)[O-])cc2)S(=O)(=O)c2ccccc2)cc1,inactive

row,Compound,outcome
1,Cc1ccc(NC(=O)Cc2nc(-c3c[nH]c(C(=O)N4CCCC4)c3)cs2)c(C)c1,inactive
2,COc1ccc(C#Cc2ccc([C@H]3[C@H]4CN(C(=O)c5ccncc5)CCCCN4[C@H]3CO)cc2)cc1,inactive
3,O=S(=O)(Cc1ccccc1)N1CCCCN2[C@H](C1)[C@@H](c1ccc(C#Cc3ccccc3)cc1)[C@@H]2CO,inactive
4,OC[C@H]1[C@H](c2ccc(C#CC3(O)CCCC3)cc2)[C@H]2CN(Cc3ccccc3F)CCCCN21,inactive
5,C[C@]12C=CC(=O)C=C1CC[C@@H]1C2[C@@H](O)C[C@@]2(C)C1CC[C@]2(O)C(=O)COC(=O)CCC(=O)O (stereo partly specified),inactive
6,Nc1nn(-c2ccccc2)c(N)c1N=Nc1cccc(F)c1,inactive
7,CCN(C(=O)COc1ccc2ccc(=O)oc2c1)C1CCCCC1,inactive
8,CC(C)Nc1nc(Nc2ccc(Cl)cc2F)c2sccc2n1,inactive
9,COc1cc(C(=O)N2CCC(C(N)=O)CC2)ccc1OCc1c(C)noc1C,inactive
10,Cc1noc(C)c1COc1ccc(C(=O)N2CCN(S(=O)(=O)c3ccc(F)cc3)CC2)cc1,inactive
11,CCOC(=O)c1c(NC(=O)CN2C(=O)NC3(CCC(C)CC3)C2=O)sc(C)c1CC (stereo unspecified),inactive
12,CC(Oc1ccccc1Cl)C(=O)Nc1ccc(S(=O)(=O)Nc2nccs2)cc1 (stereo unspecified),inactive
13,CCCCCCCCCC(=O)OCC(O)CO (stereo unspecified),inactive
14,O=C(CSc1nnc(Cn2c(=O)sc3ccccc32)n1-c1ccccc1)NCc1ccco1,inactive
15,Cc1cccc(COc2ccccc2C(=O)NC2CCC(O)CC2)c1 (stereo unspecified),inactive
16,Cc1csc2sc(-c3ccnc(SCC(=O)NCc4ccccc4)n3)c(C)c12,inactive
17,CCC(=O)N1[C@H](CN(CC)C(C)=O)[C@@H](c2ccc(-c3ccccc3)cc2)[C@@H]1CO,inactive
18,CC(C)C#Cc1ccc([C@@H]2[C@@H](CO)N3C(=O)CN(S(=O)(=O)c4ccccc4)C[C@@H]23)cc1,inactive
19,CN(C[C@@H]1N[C@H](CO)[C@H]1c1ccccc1)C(=O)c1ccccn1,inactive
20,CNC(=O)CC1C(=O)N(c2ccc(F)cc2)C(=S)N1NC(=O)c1ccc(Cl)cc1 (stereo unspecified),inactive
21,C[C@H]1CCCCO[C@@H](CN(C)C(=O)C2CCCCC2)[C@@H](C)CN([C@@H](C)CO)C(=O)c2cc(NC(=O)Nc3ccc(C(F)(F)F)cc3)ccc2O1,inactive
22,C[C@H]1CCCCO[C@@H](CN(C)C(=O)Nc2ccc(C(F)(F)F)cc2)[C@@H](C)CN([C@@H](C)CO)C(=O)c2cc(NC(=O)Nc3ccc(F)cc3)ccc2O1,inactive
23,C[C@H]1CCCCO[C@@H](CN(C)C(=O)Nc2ccc(C(F)(F)F)cc2)[C@@H](C)CN([C@@H](C)CO)C(=O)c2cc(NC(=O)Nc3ccc4c(c3)OCO4)ccc2O1,inactive

row,Compound,outcome
1,C[C@H](CO)N1C[C@H](C)[C@@H](CN(C)C(=O)Nc2ccc(C(F)(F)F)cc2)OCCCC[C@H](C)Oc2ccc(NC(=O)Nc3ccc(F)cc3)cc2C1=O,inactive
2,C[C@H]1CCCCO[C@H](CN(C)C(=O)Nc2ccc(C(F)(F)F)cc2)[C@@H](C)CN([C@@H](C)CO)C(=O)c2cc(NC(=O)Nc3ccc(F)cc3)ccc2O1,inactive
3,C[C@@H]1CN([C@@H](C)CO)C(=O)c2cccc(NC(=O)NC3CCCCC3)c2O[C@@H]1CN(C)Cc1ccc(Cl)c(Cl)c1,inactive
4,C[C@H]1CN([C@@H](C)CO)S(=O)(=O)c2ccc(/C=C/c3ccccc3)cc2O[C@@H]1CN(C)C(=O)Nc1ccc(F)cc1,inactive
5,Cn1cnc2nc[nH]c2c1=S,inactive
6,Cc1ccc(NC(=O)COc2ccc(Br)cc2CO)cc1S(=O)(=O)N1CCOCC1,inactive
7,CCc1nc(C)cn1S(=O)(=O)c1ccc2c(c1)OCCO2,inactive
8,CCCCC(=NCCc1c(C)[nH]c2ccccc12)C1=C(O)CC(c2ccccc2)CC1=O (stereo unspecified),inactive
9,COC(=O)c1[nH]c2c(c1C)C(=O)CC(c1cccc(OC)c1)C2 (stereo unspecified),inactive
10,O=C(Cc1ccccn1)NCC[C@H]1CC[C@@H](NC(=O)Nc2ccc(C(F)(F)F)cc2)[C@@H](CO)O1,inactive
11,Cc1ccc(S(=O)(=O)N(Cc2cc3ccccc3[nH]c2=O)c2cccc(C)c2)cc1,inactive
12,C=CC(C)(C)c1[nH]cnc1/C=C1\NC(=O)C(C(C)C)NC1=O (stereo unspecified),inactive
13,O=C(Cc1ccc(Cl)cc1)OCC(=O)c1ccc[nH]1,inactive
14,Cc1ccc(CN(C)CC(=O)Nc2cccc([N+](=O)[O-])c2)o1,inactive
15,CCCCN(C(=O)c1cc(S(=O)(=O)N2CCCCC2)ccc1Cl)c1c(N)n(CC(C)C)c(=O)[nH]c1=O,inactive
16,CN1C(=O)c2cc(NC(=O)Cc3ccccc3)ccc2OC[C@@H]2O[C@H](CC(=O)NCc3ccc(Cl)cc3)CC[C@H]21,inactive
17,O=C(C[C@H]1CC[C@@H]2[C@H](COC[C@@H](O)CN2S(=O)(=O)c2ccccc2)O1)Nc1ccc(-c2ccccc2)cc1,inactive
18,COc1ccc(NC(=O)CSc2nnc(Cc3cccs3)n2C)cc1,inactive
19,CCCCn1cnc2c(c(CC#N)nn2-c2ccccc2)c1=N,inactive

# From PubChem BioAssay AID743395 (Broad Institute, 2014)
